Source: PubChem BioAssay
HIV TAR-Tat – TAR RNA-Tat peptide displacers, HIV-1, primary screen, biochemical, FRET, FAM/TAMRA-labeled Tat. HIV-1 TAR RNA, Tat peptide displacement FRET; active compounds read high. z-score (test concentration not listed). 100,000 tested, 0.6% active; active = z-score of 3 or more in at least 2 runs
CDC25B-CDK2 inh – primary biochemical HTRF screen for blockers of M-phase inducer phosphatase 2 binding to CDK2/cyclin A; P30305+P24941; HTRF CDC25B-CDK2/CyclinA binding, anti-His/anti-Flag; active compounds read high; z-score (no concentration beside the values); 94,000 tested, 0.72% active; in the data active = z-score above about 3.2
* marks the source's active call; other numbers are inactive results; x = not tested or not shown. Hits are enriched below; roughly 0.9% of the tested compounds scored in any of these assays.

SMILES	HIV TAR-Tat	CDC25B-CDK2 inh
COc1ccc(-c2noc(=O)[nH]2)c(OC)c1	0.71	0.24
C[C@@H]1O[C@@H](O[C@H]2[C@H](Oc3cc(O)c4c(=O)cc(-c5ccc(O)cc5)oc4c3)O[C@H](CO)[C@@H](O)[C@@H]2O)[C@H](O)[C@H](O)[C@H]1O	1.1	x
O=C(COCc1cc(-c2cccs2)on1)Nc1ccccc1Br	10*	x
CCOC(=O)c1c(N)n(CCC2=CCCCC2)c2nc3ccccc3nc12	x	-7.9
CCC1CCCCN1CCCNC(=O)C1CCCN(S(=O)(=O)N2CCCCC2)C1 (stereo not given)	4.5*	x
NNC(=O)c1csc(-c2cccc(-n3cccc3)c2)n1	x	17*
CCSc1nn2c(=O)cc(COc3cc(C)ccc3C)nc2s1	7.7*	1.1
CC1CCCC(NC(=O)c2csc3c2CCCC3)C1C (stereo not given)	-0.08	-1.8
COc1cc(Cl)c(C)cc1N1C(=O)c2ccncc2C1=O	-0.2	x
O=C(O[C@@H]1Cc2c(O)cc(O)cc2O[C@@H]1c1cc(O)c(O)c(O)c1-c1c([C@H]2Oc3cc(O)cc(O)c3C[C@H]2O)cc(O)c(O)c1O)c1cc(O)c(O)c(O)c1	4.7*	x
COc1ccc(-c2nc(=S)c3c([nH]2)Oc2ccccc2C3)cc1O	1.3	10*
O=S(=O)(NCc1cn2ccsc2n1)c1ccc(F)cc1	x	1.1
CCC(C(=O)NCc1cccs1)n1nc(C)c2sc3ccccc3c2c1=O (stereo not given)	4*	-2.7
O=C(Nc1sc2c(c1C(=O)NCc1ccco1)CCC2)c1csnn1	9.3*	-0.63
Nc1nc(-c2ccc(Cl)cc2)nn1C(=O)Cc1ccc(Cl)cc1	-0.83	-0.6
CCN(CC)C(=O)CCc1nc(CN2CCN(C(=O)c3cccs3)CC2)no1	0	x
CC(C)(C)c1csc(-c2ccc(C=N/C(C#N)=C(\N)C#N)cc2)n1	x	-2.3
Nc1c(-c2nc(-c3ccc4c(c3)OCO4)cs2)c2ccccn2c1C(=O)c1ccc(F)cc1	-0.18	1.6
CC1=NN(c2cccc(C(=O)O)c2)C(=O)C1	0.21	-1.1
Cc1ccc(-c2csc(Nc3ccccn3)n2)cc1	0.8	-0.98
CCOC(=O)c1sc(NC(=O)c2nn(CC)cc2Br)c(C#N)c1C	x	-0.75
CSc1nc(C)cc(Nc2ccc(N3CCC(C)CC3)cc2)n1	0.65	-0.87
O=C(c1cccs1)N1CCN(Cc2cc(=O)n3nc(-c4ccccc4)sc3n2)CC1	1.2	x
CCC(=O)Nc1ccc2nc(SCC(N)=O)sc2c1	-0.15	-1.7
COC(=O)c1ccc2c(c1)C1C=CCC1[C@@H](c1ccc(C(=O)O)cc1)N2 (stereo not given in full)	7.4*	-1.2
SMILES	HIV TAR-Tat	CDC25B-CDK2 inh
O=c1cccc2ccc(O)c(O)c2c1O	25*	x
O=C1CC(c2ccc(O)c(O)c2)c2c(nc(SCc3ccccc3)[nH]c2=O)N1 (stereo not given)	17*	2.6
O=C(O)c1cc2ncc(Br)cn2n1	18*	x
COCCn1c(C)cc(C(=O)C(=O)Nc2nnc(-c3cccs3)s2)c1C	2.9	-2.3
O=C(N[C@@H](Cc1ccccc1)C(=O)CCl)OCc1ccccc1	0.24	-2.2
CSc1ccc(CCNC(=O)CSc2ccsc2[N+](=O)[O-])cc1	0.24	-0.52
Cc1ccc(-n2ncc3c(N4CCCC4)ncnc32)cc1C	1.9	x
Cc1ccc2c(c1)-c1onc(C(=O)N3CC(C)CC(C)C3)c1CO2 (stereo not given)	1.8	x
COc1ccccc1Cc1nnc(-c2ccc(F)cc2)o1	1.1	-0.78
O=c1[nH]cc(Cl)cc1Cl	x	6.4*
CCOC(=O)N1CCN(S(=O)(=O)c2cc3[nH]c4c(c3cc2CC)C(=O)CC(C)(C)C4)CC1	0.79	x
Cc1ccc(-c2cc3c4c(C)n(Cc5ccccc5)c(C)c4c(C)nn3c2)o1	-0.55	-1.4
Cc1cc(O)c(C=O)c2c1C(=O)Oc1c(C)c(O)c3c(c1O2)C(O)OC3=O (stereo not given)	4*	x
Cc1ccc2c(c1)oc(=O)n2C(=O)c1ccco1	0.64	x
Cc1c(Cl)cccc1N1CSC2=C(C#N)C(c3cccs3)CC(=O)N2C1 (stereo not given)	-0.6	7.9*
Cc1cccc(-c2nnc(SCc3cc(=O)n4ccsc4n3)o2)c1	-1.1	-0.42
O=C(COC(=O)c1ccc2nc3c4ccccc4c4ccccc4c3nc2c1)c1ccccc1	x	-2
CCOC(=O)c1c(NC(=O)N2CCC(CN3CCCCC3)CC2)sc2c1CCCC2	1	x
CCn1c(SCC(=O)NC2CCCCC2)nnc1-c1nonc1NC(C)=O	-0.12	-2.3
CCN1C(=O)C(Cc2nc3ccccc3c(=O)n2C)c2cc(Br)ccc21 (stereo not given)	-1.2	-3.4
CCC(C(=O)Nc1cccc(Cl)c1)n1nc(C)c2sc3ccccc3c2c1=O (stereo not given)	13*	0.04
Cc1ccc2occ(CC(=O)Nc3sc4c(c3C(=O)NCC3CCCO3)CCCC4)c2c1 (stereo not given)	2.4	-0.47
COc1ccc2c(c1)Cc1sc(NC(=O)c3ccc(OC)c(Br)c3)nc1-2	0.6	19*
Clc1cccc(-c2ccc(-c3nn4c(-c5ccco5)nnc4s3)o2)c1	17*	-0.52
CN(CCO)CCNc1cc(N2CCOCC2)c2noc3c2c1C(=O)c1ccccc1-3	-5.5	-1.6
SMILES	HIV TAR-Tat	CDC25B-CDK2 inh
N#CC1=C2SCN(C3CCCCC3)CN2C(=O)CC1c1ccccc1Cl (stereo not given)	0.56	2.1
COc1ccccc1C1CC(=O)N2CN(C3CCCCC3)CSC2=C1C#N (stereo not given)	-0.27	2.5
CCOC(=O)c1cnn(-c2ccccc2)c1NC(=O)CSc1nc2ccccc2s1	x	19*
O=C(Cn1nc2c(cc1=O)CCCC2)Nc1ccc(Cl)cc1	1.3	x
COc1ccc(-c2nc(-c3cccs3)c(-c3cccs3)[nH]2)cc1O	1.2	18*
C=CCN1C(=O)C(C(=O)N2CCOCC2)C2CC1(C)Oc1ccccc12 (stereo not given)	x	-0.76
O=C(NC1CCCC1)c1cc2c(s1)-c1ccccc1S(=O)(=O)C2	0.67	-2.8
CCc1cc2c(=S)[nH]cnc2s1	x	-0.86
O=S(=O)(Cc1ccccc1)c1ccc2c(c1)S(=O)(=O)N=CN2	-0.52	x
Cc1nc2ccccc2c2c1C(=O)N(CC1CCCO1)C2=O (stereo not given)	0.78	7.4*
CCOC(=O)c1ccc(CSc2nc(-c3ccccc3)c(C#N)c(=O)[nH]2)cc1	1.1	0.96
N/C(=N\O)c1c(-c2ccccc2)cc(-c2ccc(F)cc2)[nH]c1=O	x	11*
O=[N+]([O-])c1ccc(F)c(N(CS(=O)(=O)c2ccccc2)CS(=O)(=O)c2ccccc2)c1	x	-1.6
Cc1ccccc1N1CSC2=C(C#N)C(c3ccccc3)CC(=O)N2C1 (stereo not given)	-1.6	5.4*
